{
  "source": "PubChem BioAssay (Tox21)",
  "note": "Results filed as inconclusive are left out. The source made the active and inactive calls. Calls follow the shape of the dose curve; as a rule, active = well fitted cell-killing curve with a large enough effect in the repeat runs; inconclusive = weak or mixed curves; inactive = no such curve, though single readings can be large or run the other way. % is scaled to controls: 0 for no effect and ±100 for the full control effect.",
  "data": [
    {"experiment": "qHTS assay to identify small molecule antagonists of the androgen receptor (AR) signaling pathway - cell viability counter screen (AID 743033; also: nearly all actives have a fitted effect of over 45% in size)", "conditions": "AR-bla HEK293 viability, CellTiter-Glo luminescence, 16 h; series mostly up to 58.5 µM; activity change, negative = cytotoxicity: at the top concentration", "from_the_text": "National Center for Advancing Translational Sciences [NCATS]\nNIH Chemical Genomics Center [NCGC]\nU.S. Environmental Protection Agency [EPA]\nNational Institutes of Environmental Health Sciences [NIEHS]\nNational Toxicology Program [NTP]\nU.S. Food and Drug Administration [FDA]\nAndrogen receptor (AR), a nuclear hormone receptor, plays a critical role in AR-dependent prostate cancer and other androgen related diseases. Endocrine disrupting chemicals (EDCs) and their interactions with steroid hormone receptors like AR may cause disruption of normal endocrine function as well as interfere with metabolic homeostasis, reproduction, developmental and behavioral functions. To identify the compounds that inhibit AR signaling, GeneBLAzer AR-UAS-bla-GripTite cell line (Invitrogen, Carlsbad, CA, USA) containing a beta-lactamase reporter gene under control of an Upstream Activator Sequence (UAS) stably integrated into HEK293 cells was used to screen the Tox21 10K compound library. The cytotoxicity of the Tox21 compound library against the AR-bla cell line was tested in parallel by measuring the cell viability using CellTiter-Glo assay in the same wells.\nTox21 Assay Protocol Summary:\nAR-bla cells were dispensed at 2,000 cells/5 uL of assay medium per well into black wall/clear-bottom 1536-well plates using a Multidrop Combi (ThermoFisher Scientific, Waltham, MA) dispenser. After the assay plates were incubated at a 37C and 5% CO2 for 4 hr, 23 nL of compounds dissolved in DMSO, positive controls or DMSO only was transferred to the assay plate by a Pintool station (Kalypsys, San Diego, CA), followed by addition of 1 uL of agonist (R1881) in culture medium using a Bioraptr Flying Reagent Dispenser (FRD) workstation (Beckman Coulter, Indianapolis, IN, USA). The plates were incubated at a 37C and 5% CO2 for 16 h. After 1 uL of LiveBLAzerTM B/G FRET substrate was added using a Bioraptr FRD, the plates were incubated at room temperature for 2 h and fluorescence intensity was measured by an Envision plate reader (PerkinElmer, Shelton, CT). For cell viability readout that measures cytotoxicity, 4 ul/well of CellTiter-Glo reagent was added into the assay plates using a Bioraptr FRD. After 30 min incubation at room temperature, the luminescence intensity in the plates was measured using a ViewLux (PerkinElmer) plate reader.", "values": [
      {"smiles": "Cc1ccc(NC(N)=O)cc1", "activity change, negative = cytotoxicity": "-5.15% [at 78.9 µM] (inactive)"},
      {"smiles": "C/C=C(\\C)C=O", "activity change, negative = cytotoxicity": "10.3% [at 78.9 µM] (inactive)"},
      {"smiles": "CC1=C(O)C(=O)CO1", "activity change, negative = cytotoxicity": "10.8% (inactive)"},
      {"smiles": "CC(C)=CCC/C(C)=C\\C#N", "activity change, negative = cytotoxicity": "1.01% (inactive)"},
      {"smiles": "CC/C=C\\CCCCCCCCCCOC(C)=O", "activity change, negative = cytotoxicity": "3.06% (inactive)"},
      {"smiles": "CC(C)C(C)C", "activity change, negative = cytotoxicity": "0.621% (inactive)"},
      {"smiles": "CCCCC(CC)COC(=O)CC#N", "note": "(stereo not given)", "activity change, negative = cytotoxicity": "0.604% (inactive)"},
      {"smiles": "N=C(N)N", "activity change, negative = cytotoxicity": "-0.771% (inactive)"},
      {"smiles": "Cc1cc(O)c(Cl)cc1C", "activity change, negative = cytotoxicity": "-0.675% (inactive)"},
      {"smiles": "C=CCN(CC=C)CC=C", "activity change, negative = cytotoxicity": "1.8% (inactive)"},
      {"smiles": "C=CCCCCCCCCOC(C)=O", "activity change, negative = cytotoxicity": "7.39% (inactive)"},
      {"smiles": "NC[C@H]1O[C@H](O[C@H]2[C@H](O)[C@@H](O[C@H]3O[C@H](CO)[C@@H](O)[C@H](N)[C@H]3O)[C@H](N)C[C@@H]2N)[C@H](N)[C@@H](O)[C@@H]1O", "outcome": "inactive"},
      {"smiles": "CCc1ccc(CC)cc1", "activity change, negative = cytotoxicity": "4.07% [at 78.9 µM] (inactive)"},
      {"smiles": "CCCCCCCOC(C)=O", "activity change, negative = cytotoxicity": "7.05% (inactive)"},
      {"smiles": "O=CN1CCCCC1", "activity change, negative = cytotoxicity": "-0.531% (inactive)"},
      {"smiles": "CCOC(=O)CC", "activity change, negative = cytotoxicity": "4.32% (inactive)"},
      {"smiles": "O=C(O)Cc1ccccc1Oc1ccc(Cl)cc1Cl", "activity change, negative = cytotoxicity": "-0.816% (inactive)"},
      {"smiles": "CN(C)c1cc(NC(=O)CNC(C)(C)C)c(O)c2c1C[C@H]1C[C@H]3[C@H](N(C)C)C(=O)C(C(N)=O)=C(O)[C@@]3(O)C(=O)C1=C2O", "activity change, negative = cytotoxicity": "1.14% (inactive)"},
      {"smiles": "O=Cc1ccc(C(=O)O)cc1", "activity change, negative = cytotoxicity": "-0.669% [at 78.9 µM] (inactive)"},
      {"smiles": "CC(=O)SC[C@@H](C)C(=O)N1CCC[C@H]1C(=O)N[C@@H](Cc1ccccc1)C(=O)O", "activity change, negative = cytotoxicity": "0.0507% (inactive)"},
      {"smiles": "C[Si](C)(C)O[Si](O)(O)O", "activity change, negative = cytotoxicity": "-2.7% (inactive)"},
      {"smiles": "O=c1[nH]c(=O)c2cn[nH]c2[nH]1", "activity change, negative = cytotoxicity": "0.995% (inactive)"},
      {"smiles": "CCCCCCCCCCCCCCCC(=O)OC", "activity change, negative = cytotoxicity": "-9.78% [at 27 µM] (inactive)"},
      {"smiles": "CC(=O)Nc1ccc(S(=O)(=O)Nc2cc(C)on2)cc1", "activity change, negative = cytotoxicity": "0.504% (inactive)"},
      {"smiles": "COc1cc(C(=O)NC2CCCNC2)cc(OC)c1OC", "note": "(stereo not given)", "activity change, negative = cytotoxicity": "9.12% (inactive)"},
      {"smiles": "Nc1ccc(C(=O)NCC(=O)O)cc1", "activity change, negative = cytotoxicity": "-1.63% [at 27 µM] (inactive)"},
      {"smiles": "CCOCCOCCOC(C)=O", "activity change, negative = cytotoxicity": "3% [at 78.9 µM] (inactive)"},
      {"smiles": "Cc1ccccc1OCC(=O)O", "activity change, negative = cytotoxicity": "6.96% (inactive)"},
      {"smiles": "Cc1ccc(S(=O)(=O)NC(=O)NN2CC3CCCC3C2)cc1", "note": "(stereo not given)", "activity change, negative = cytotoxicity": "-10.7% [at 27 µM] (inactive)"},
      {"smiles": "COC(=O)c1ccc(C(=O)O)cc1", "activity change, negative = cytotoxicity": "-1.76% (inactive)"},
      {"smiles": "CC(C)(C)OC=O", "activity change, negative = cytotoxicity": "0.0605% [at 78.9 µM] (inactive)"},
      {"smiles": "COC(=O)C(c1ccccc1Cl)N1CCc2sccc2C1", "note": "(stereo not given)", "activity change, negative = cytotoxicity": "6.12% (inactive)"},
      {"smiles": "Nc1nc(Cl)cc(Cl)n1", "activity change, negative = cytotoxicity": "6.97% (inactive)"},
      {"smiles": "CN(C)CCCN(C)C", "activity change, negative = cytotoxicity": "3.01% [at 7.04 µM] (inactive)"},
      {"smiles": "CCCCCCCCC1CO1", "note": "(stereo not given)", "activity change, negative = cytotoxicity": "2.71% [at 78.9 µM] (inactive)"},
      {"smiles": "CNCCc1ccccn1", "activity change, negative = cytotoxicity": "-20.1% [at 27 µM] (inactive)"},
      {"smiles": "C[C@@H](CN1CC(=O)NC(=O)C1)N1CC(=O)NC(=O)C1", "activity change, negative = cytotoxicity": "-0.409% (inactive)"},
      {"smiles": "O=Cc1ccccc1S(=O)(=O)O", "activity change, negative = cytotoxicity": "0.753% (inactive)"},
      {"smiles": "Cc1nc2ccc(Cl)cc2[nH]1", "activity change, negative = cytotoxicity": "-20.5% (inactive)"},
      {"smiles": "Cc1ccccc1C#N", "activity change, negative = cytotoxicity": "1.99% (inactive)"}
    ]}
  ]
}
